# Values without a mark were called inactive.
# Tested on: Plasmodium falciparum NF54/iGP1_RE9H ulg8 stage V gametocytes
# Experiment: gametocyte viability (luciferase signal relative to DMSO control) (% of DMSO control); higher = less gametocytocidal activity, active = 50 or less
# Settings: concentration: 10 µM; exposure time: 72 h
# Procedure, shortened: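 Stage V gametocytes of the NF54/iGP1_RE9Hulg8 line (day 12; ~2.5% gametocytemia, 3% hematocrit), in medium containing 0.5% Albumax II, were dispensed into 96-well plates with compounds spotted in nanolitre volumes from 10 mM DMSO stocks, for final concentrations of 10 µM or 1 µM in a single well each. After 72 h at 37 °C, 90 µl from each well was combined with 10 µl D-luciferin (30 mg/ml), and luminescence was measured on an IVIS Lumina II. Viability was expressed against the mean of the DMSO vehicle wells on the same plate.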
row,Structure (SMILES),gametocyte viability
1,O=C(Nc1c[nH]nc1-c1nc2ccc(CN3CCOCC3)cc2[nH]1)NC1CC1,113
2,N#CC(C#N)=C(N)/C(C#N)=C/c1cc(O)c(O)c(O)c1,113
3,N#CC1(c2ccc(NC(=O)c3cccnc3NCc3ccncc3)cc2)CCCC1 [Apatinib (YN968D1)],95.4
4,Cc1cn(-c2cc(NC(=O)c3ccc(C)c(Nc4nccc(-c5cccnc5)n4)c3)cc(C(F)(F)F)c2)cn1 [Nilotinib (AMN-107)],107
5,Nc1ncnc2c1c(I)cn2[C@@H]1O[C@H](CO)[C@@H](O)[C@H]1O [5-Iodotubericidin],113
6,COC(=O)Nc1ccc(-c2nc(N3CCOCC3)c3cnn(C4CCN(C(=O)OC)CC4)c3n2)cc1,97.2
7,COc1cc(Nc2ncc(F)c(Nc3ccc4c(n3)NC(=O)C(C)(C)O4)n2)cc(OC)c1OC,104
8,CCCNC(=O)Nc1ccc(Oc2ncnc3cc(OC)c(OC)cc23)cc1Cl,104
9,Cc1cc(Nc2nc(N[C@@H](C)c3ccc(F)cc3)c(C#N)cc2F)n[nH]1,99.6
10,COc1cc2ncc(-c3ccccc3)nc2cc1OC,91.9
11,"Cc1cc(Nc2cc(N3CCN(C)CC3)nc(Sc3ccc(NC(=O)C4CC4)cc3)n2)n[nH]1 [VX-680 (MK-0457, Tozasertib)]",84.3
12,CC(C)(C)c1cc(C=C(C#N)C(N)=S)cc(C(C)(C)C)c1O,102
13,Cc1cc(Nc2cc(CN3CCOCC3)c3nc(C)c(Cc4ccc(Cl)cc4F)n3n2)n[nH]1,97.8
14,CC(C)n1cnc2c(NCc3ccccc3)nc(NCCO)nc21 [N9-isopropyl-olomoucine],91
15,COc1cc2c(Oc3ccc(NC(=O)C4(C(=O)Nc5ccc(F)cc5)CC4)cc3F)ccnc2cc1OCCCN1CCOCC1,91.5
16,CC[C@H](Nc1ncnc2[nH]cnc12)c1nc2cccc(F)c2c(=O)n1-c1ccccc1,95.9

row,Structure (SMILES),gametocyte viability
1,N#C/C(=C\c1ccc(O)c(O)c1)C(=O)Nc1ccccc1,104
2,COc1ccc(S(=O)(=O)N(C(C)=O)c2ccccc2/C=C/c2cc[n+]([O-])cc2)cc1,112
3,COc1cc2c(N3CCN(C(=O)Nc4ccc(OC(C)C)cc4)CC3)ncnc2cc1OCCCN1CCCCC1 [Tandutinib (MLN518)],91.8
4,CC(=O)Nc1cccc(-n2c(=O)n(C3CC3)c(=O)c3c(Nc4ccc(I)cc4F)n(C)c(=O)c(C)c32)c1,82.7
5,O=S(=O)(c1cccc2cnccc12)N1CCCNCC1,110
6,O=S(=O)(c1cccc2c(Cl)cccc12)N1CCCNCC1,90
7,Cn1c(=O)c(F)c(Nc2ccc(I)cc2F)c2c(=O)n(C[C@@H](O)CO)cnc21,114
8,CO[C@H]1C[C@@H]2CC[C@@H](C)[C@@](O)(O2)C(=O)C(=O)N2CCCC[C@H]2C(=O)O[C@H]([C@H](C)C[C@@H]2CC[C@@H](OP(C)(C)=O)[C@H](OC)C2)CC(=O)[C@H](C)/C=C(\C)[C@@H](O)[C@@H](OC)C(=O)[C@H](C)C[C@H](C)/C=C/C=C/C=C/1C [Deforolimus (Ridaforolimus)],86.2
9,O=C1Nc2ccc(I)cc2/C1=C/c1cc(Br)c(O)c(Br)c1,90.5
10,CNC(=O)c1cc(COc2nnc(Nc3ccc(Cl)cc3)c3ccoc23)ccn1 [Telatinib (BAY 57-9352)],115
11,C[C@@H](Oc1cc(-n2cnc3ccc(CN4CCN(C)CC4)cc32)sc1C(N)=O)c1ccccc1C(F)(F)F,81.6
12,Cc1[nH]c(/C=C2\C(=O)Nc3ccc(S(=O)(=O)N(C)c4cccc(Cl)c4)cc32)c(C)c1C(=O)N1CCN(C)CC1,92.8
13,COc1cc2nccc(Oc3ccc(NC(=O)Nc4ccc(F)cc4F)c(F)c3)c2cc1OC,85
14,O=c1ncn2nc(Sc3ccc(F)cc3F)ccc2c1-c1c(Cl)cccc1Cl,103
15,CC[C@@H]1C(=O)N(C)c2cnc(Nc3ccc(C(=O)NC4CCN(C)CC4)cc3OC)nc2N1C1CCCC1,63.5
16,CCc1cccc(CC)c1NC(=O)N1Cc2[nH]nc(NC(=O)c3ccc(N4CCN(C)CC4)cc3)c2C1,68.7

# From the supplement of paper PMC12297408
